Bioassay records (PubChem)
Compounds with a hit are over-represented: about 2.4% of the library has one in this group of screens.
D2 antagonist = antagonists of human D2 dopamine receptor; actives 2% (n = 340,000); inhibition, % at 10 µM; AID 485344; HEK293 TREx D2 cells, calcium flux, dopamine EC80; in the data active = inhibition above about 30%; inactive = below that, where a call was filed; note: 0% is about no effect
Target sequence (P14416 whole entry, looked up): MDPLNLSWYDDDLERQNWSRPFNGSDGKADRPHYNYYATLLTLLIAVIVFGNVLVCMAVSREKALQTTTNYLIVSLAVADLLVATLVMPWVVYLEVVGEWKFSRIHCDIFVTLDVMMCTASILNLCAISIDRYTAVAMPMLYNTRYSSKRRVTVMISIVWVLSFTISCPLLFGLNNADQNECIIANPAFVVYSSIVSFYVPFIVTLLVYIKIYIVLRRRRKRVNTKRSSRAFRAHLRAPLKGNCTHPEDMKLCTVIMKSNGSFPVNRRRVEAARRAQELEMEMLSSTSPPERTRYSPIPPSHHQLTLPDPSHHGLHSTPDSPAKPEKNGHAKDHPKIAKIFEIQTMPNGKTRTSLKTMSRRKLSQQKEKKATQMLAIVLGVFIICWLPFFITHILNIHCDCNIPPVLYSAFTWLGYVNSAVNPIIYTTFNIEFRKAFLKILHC
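Compounds are added to dye-loaded, induced HEK293 T-REx cells coupled to calcium release via D2; after a 3 min kinetic read an EC80 dopamine stimulus is given and fluorescence is recorded for 3 more min.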
D2 ag-1 = agonists of human D2 dopamine receptor; HEK293 T-REx D2 cells, calcium flux agonist mode; activation, % at 2 µM; actives 0.53% (n = 340,000);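 active = activation over 3 SD above normal in the single-dose calcium agonist read, cut at about 30% in these data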; note: 0% is about no effect
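Tetracycline-induced HEK293 Trex cells with D2 receptor force-coupled to calcium signaling, plated overnight at 30 C and loaded with no-wash calcium dye. Calcium flux read kinetically for 180 s after compound addition; responses flag agonists.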
D2 ag-2 = agonists of human D2 dopamine receptor (beta-arrestin). P14416. activation, % (no concentration beside the values). actives 0.084% (n = 360,000). AID 624465. DiscoveRx PathHunter D2 beta-arrestin, luminescence, 90 min; 100% = 57 uM dopamine signal; in the data active = activation above about 40%; inconclusive = between about 15% and that limit
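DiscoveRx PathHunter D2 beta-arrestin cells (2,100/well) attached overnight, then compound-stimulated 90 min at 37 C in HBSS/10 mM HEPES/0.1% Tween-20 buffer; beta-galactosidase complementation read by luminescence after 1 h at ambient temperature. Dopamine 57 uM final (EC100) as control.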
D2 PAM-1 = positive allosteric modulators of human D2 dopamine receptor | actives 0.34% (n = 340,000) | HEK293 T-REx D2, calcium flux, EC20 dopamine potentiation | P14416 | potentiation, % at 10 µM;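 active = potentiation over 3 SD above the plate norm, cut at about 30% in these data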; note: 0% is about no effect
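Cells plated with tetracycline inducer and held overnight at 30 C; calcium dye loaded 30–90 min at room temperature; baseline taken, compound added and read 180 s; EC20 dopamine then added and read 180 s.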
D2 PAM-2 = positive allosteric modulators of human D2 dopamine receptor | DiscoveRx D2 beta-arrestin cells, luminescence, 90 min; 100% = 57 uM dopamine signal | potentiation, % (test concentration not listed) | actives 0.23% (n = 360,000) | AID 624464; in the data active = potentiation above about 50%; inconclusive = mostly about 30% to 49%
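D2 cells co-treated with compound plus 50 nM dopamine (EC20) for 90 min at 37 deg C to detect potentiation. Beta-arrestin recruitment was read as enzyme-fragment luminescence after 1 h at ambient temperature. Full response was set by 57 uM dopamine.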
The depositor's hits bear a star; ? = inconclusive; . = no result shown.

SMILES	D2 antagonist	D2 ag-1	D2 ag-2	D2 PAM-1	D2 PAM-2
Cc1ccc(NC(=O)CN(C)S(=O)(=O)c2ccc3c(c2)n(C)c(=O)c(=O)n3C)c(C)c1	0.5	-0.6	-5.1	-0.4	-6.2
CCc1cccc(NC(=O)CN(C)S(=O)(=O)c2ccc3c(c2)CCCN3C(C)=O)c1	.	0.3	.	8.1	.
NC(=NCc1ccccc1)c1cccc([N+](=O)[O-])c1	-11.1	-0.9	4.0	0.7	-5.8
COc1ccc(-n2c(SCC(=O)Nc3cc(C)on3)nc3c(c2=O)SCC3)cc1	6.8	-0.6	-1.7	-6.9	-2.7
Fc1ccc(-c2csc(-c3nc(-c4ccc(Br)s4)cs3)n2)cc1	.	0.7	.	-1.9	.
CCC(C)(C)C(=O)Nc1ncc(S(=O)(=O)c2ccc([N+](=O)[O-])cc2)s1	-13.5	5.9	7.0	30.8*	87.6*
O=C(c1ccco1)N1CCN(C(c2ccccn2)c2nnnn2C2CCCC2)CC1 (stereo not given)	-13.0	0.0	-1.4	35.3*	7.2
COc1cc(CNCc2cc(OC)c(OC)c(OC)c2)cc(OC)c1	30.1*	-0.4	-0.7	2.2	-3.1
N#C/C(=C/c1ccc(N2CCCCC2)o1)C(=O)Nc1ccc(Cl)cc1	61.9*	110.4*	-0.4	-29.0	-14.0
CC(C)C(=O)NCC(c1ccc2c(c1)OCO2)N1CCN(c2ccccc2)CC1 (stereo not given)	.	0.5	.	-11.3	.
Cc1cs/c(=N\N=C\c2ccccc2)n1Cc1ccco1	0.7	0.9	-1.4	-4.5	1.7
CCOC(=O)c1c(NC(=O)COC(=O)c2nc(Cl)ccc2Cl)sc(C(=O)N(C)C)c1C	-4.0	1.0	-2.3	4.2	-13.8
O=C(c1ccco1)N1CCN=C1SCc1ccccc1Cl	-30.4	0.6	-0.9	-3.4	-6.6
CCN1CCN(CCNC(=O)c2ccc3c(c2)N(Cc2cccc(Cl)c2)C(=O)c2ccccc2S3=O)CC1 (stereo not given)	40.3*	0.1	-8.9	-1.2	-38.1
COc1ccc(/C=C/C(=O)Nc2nc(-c3cccs3)ns2)cc1OC	.	1.2	.	6.7	.
Cc1nc2c(o1)C(=O)c1ccccc1C2=Nc1ccccc1	.	.	?	.	51.2*
Cc1ccc(CNc2nc3ccccc3c3nc(-c4cccc(C)c4)nn23)cc1	.	-0.3	.	-3.6	.
CCOc1ccc(C2C(C#N)=C(N)SC(N)=C2C#N)c(OCC)c1	30.6*	0.5	2.1	-0.4	9.4
c1csc(CSc2nc3ccccc3s2)c1	39.1*	0.4	-1.0	13.4	7.4
Cc1nn(C)c(C)c1CCC(=O)N1CCCC(Nc2ccc(C(C)C)cc2)C1 (stereo not given)	-24.3	0.5	-0.6	36.2*	-7.2
C=CCNc1nc(NCCN2CCOCC2)nc(N2CCOCC2)n1	-0.2	0.0	-0.4	13.5	-15.7
Cc1ccc(CNC(=O)C2CCN(S(=O)(=O)c3cccc4nonc34)CC2)cc1	-4.8	0.5	-2.0	-2.4	4.2
COc1cccc(CN2CCC(Oc3ccc(C(=O)N4CCCCC4)cc3)CC2)c1	-9.0	0.2	-3.0	-1.9	-17.6
COc1ccc(-c2noc(CSc3nc4ccccc4[nH]3)n2)cc1OC	.	-1.0	.	9.3	.
CCCCN(CC)CCNC(=O)c1cc2c(-c3ccccc3F)nn(C)c2s1	-28.3	1.2	44.2*	-3.9	8.1
SMILES	D2 antagonist	D2 ag-1	D2 ag-2	D2 PAM-1	D2 PAM-2
CC(C)Oc1ccc(C(=O)Nc2nc3ccccc3[nH]2)cc1	-1.9	0.8	-3.1	105.2*	-0.4
COc1ccc(CCN(C)Cc2nc(Cc3ccc(OC)c(OC)c3)no2)cc1OC	36.7*	-1.8	-1.0	27.0	-8.4
Cc1ccc(S(=O)(=O)n2nc(C)c(S(=O)(=O)N3CCC(C)CC3)c2C)cc1	.	0.3	.	1.5	.
CCn1cc(C(=O)N(C)Cc2ccccc2)c(=O)c2cc(S(=O)(=O)N3CCc4ccccc4C3)ccc21	.	-1.0	.	1.1	.
O=C(CCCCCN1C(=O)CCC1=O)Nc1ncn[nH]1	45.4*	1.7	0.2	.	-0.1
COc1ccc(OC)c(S(=O)(=O)Nc2ccc(O)c3ccccc23)c1	-15.3	-0.1	?	0.4	88.6*
Cc1ccccc1-n1ncc(C(C)NC(=O)c2ccccc2)c1C (stereo not given)	36.3*	-0.8	2.7	4.0	-1.4
Cc1ccc(CCNc2ncnc3onc(C)c23)cc1	.	0.6	.	-4.1	.
